Measurements taken from article PMC4336329 (PLoS ONE, 2015).
Among all 310,000 compounds or so, about 14,000 (4.5%) showed an effect of 50% or more. The effect is printed as a negative number. This is one part of a sample in which strong results are shown more often than they occur.

Biological target: human ether-à-go-go-related gene (hERG) potassium channel (human, UniProt Q12809)
Experiment: primary screen, population patch clamp on CHO cells stably expressing hERG; higher = less effect of the substance
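Further: peak tail current of the secondary pulse compared with the same well before compound.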

Sequence of human ether-à-go-go-related gene (hERG) potassium channel (Q12809 whole entry, looked up): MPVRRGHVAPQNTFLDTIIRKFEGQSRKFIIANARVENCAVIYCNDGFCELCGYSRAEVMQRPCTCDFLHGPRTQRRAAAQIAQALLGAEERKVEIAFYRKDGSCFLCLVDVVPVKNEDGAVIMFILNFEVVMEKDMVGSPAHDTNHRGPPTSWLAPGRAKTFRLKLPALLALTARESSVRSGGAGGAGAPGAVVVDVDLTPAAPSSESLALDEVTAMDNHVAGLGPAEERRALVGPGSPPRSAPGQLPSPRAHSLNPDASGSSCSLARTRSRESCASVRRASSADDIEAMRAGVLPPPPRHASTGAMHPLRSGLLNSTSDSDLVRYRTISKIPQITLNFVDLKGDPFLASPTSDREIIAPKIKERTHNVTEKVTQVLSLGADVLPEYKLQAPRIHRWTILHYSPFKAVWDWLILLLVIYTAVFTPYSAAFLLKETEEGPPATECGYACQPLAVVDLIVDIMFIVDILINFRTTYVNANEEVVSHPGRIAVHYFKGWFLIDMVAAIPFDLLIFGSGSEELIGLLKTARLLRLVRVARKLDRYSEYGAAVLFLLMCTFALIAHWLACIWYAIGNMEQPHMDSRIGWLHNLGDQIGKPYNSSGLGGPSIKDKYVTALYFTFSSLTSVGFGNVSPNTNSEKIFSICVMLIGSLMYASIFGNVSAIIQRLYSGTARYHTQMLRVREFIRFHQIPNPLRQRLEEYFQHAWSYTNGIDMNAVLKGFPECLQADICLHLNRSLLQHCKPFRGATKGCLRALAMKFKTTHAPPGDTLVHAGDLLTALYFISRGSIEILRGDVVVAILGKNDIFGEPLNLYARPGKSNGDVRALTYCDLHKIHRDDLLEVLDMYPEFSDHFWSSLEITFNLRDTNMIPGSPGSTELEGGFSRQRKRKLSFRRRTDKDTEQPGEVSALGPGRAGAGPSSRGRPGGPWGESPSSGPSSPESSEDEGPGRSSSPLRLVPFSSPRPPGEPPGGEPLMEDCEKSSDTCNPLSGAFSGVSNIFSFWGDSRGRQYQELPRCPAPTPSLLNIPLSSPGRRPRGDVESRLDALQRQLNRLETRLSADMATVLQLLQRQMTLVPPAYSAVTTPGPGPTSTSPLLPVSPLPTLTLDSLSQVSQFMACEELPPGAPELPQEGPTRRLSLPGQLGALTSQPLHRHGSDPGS

Structure (SMILES)	hERG current change (%, negative = inhibition) at 10uM [%]
COc1ccc2[nH]c3c(c2c1)CCNC3(C)CCc1ccc(Cl)nc1 (centres unmarked)	-51.6
CN(Cc1ccc(Br)cc1)C(=O)CCN1C(=O)c2cccc([N+](=O)[O-])c2C1=O	21.8
Cc1ccc(S(=O)(=O)N2CCCC2)cc1C(=O)NCc1ccccc1CN1CCCC1	-52.3
Cc1cc(C)c(NC(=S)NCC2CCN(C(C)c3ccccc3)C2)c(C)c1 (centres unmarked)	-22.4
CCCCOc1cccc(C(=O)Nc2ccccc2N2CCCC2)c1	5.59
CC(C)CNC(CC(=O)Nc1cccc([N+](=O)[O-])c1)C(=O)O (centres unmarked)	-1.01
COc1ccccc1CC(=O)NC1CCN(Cc2ccccc2)CC1	1.52
CCCCCc1c(C)nc(NCc2ccccc2)[nH]c1=O	-4.44
Brc1ccc2c(c1)C(c1cccs1)=NNC(c1cccnc1)=N2	-14.5
CC(C(=O)Nc1cccc([N+](=O)[O-])c1)N1CCN(C/C=C/c2ccccc2)CC1 (centres unmarked)	-75.6
CCOC(=O)C1=C(C)NC(C)=C(C(=O)OCC)C1C(=O)OCC(=O)N1CCc2ccccc21	-1.82
Cc1cccc(N2CCN(C(=O)c3cccc(N4C(=O)C5CC=CC(C)C5C4=O)c3)CC2)c1C (centres unmarked)	-12.5
Cc1c(C(=O)NCc2ccco2)cccc1[N+](=O)[O-]	-6.07
Cc1ccccc1NC(=S)Nc1ccc(Br)cc1	-6.93
CCCCN(CC)Cc1ccc(CNC(=O)Nc2ccc(Cl)cc2)o1	-61.9
COc1ccc(CCNC(=O)c2cnccn2)cc1	10.8
CCc1ccc(CN(C)C(=O)c2cc(S(=O)(=O)N3CCOCC3)ccc2N2CCCC2)cc1	-50.1
C=CCOc1ccc(Br)cc1CNC(C)(C)C.Cl	-14.7
COc1ccc(C(CNc2nc(-c3cccnc3)nc3ccccc23)N(C)C)cc1 (centres unmarked)	-59.2
Cc1cccc(OCC(O)CN2CCN(S(=O)(=O)c3ccc(C)cc3C)CC2)c1 (centres unmarked)	-17.5
CCCNc1ncnc2sc(C)c(C)c12	-1.05

Structure (SMILES)	hERG current change (%, negative = inhibition) at 10uM [%]
Cc1cc(C)cc(NC(=O)NCC(O)COc2ccc([N+](=O)[O-])cc2)c1 (centres unmarked)	-42.3
O=C1CCCC(O)=C1N=Nc1c(Cl)cc(Cl)cc1Cl	7.14
Cc1ccccc1OCC(O)CN1C(=O)c2ccccc2C1=O (centres unmarked)	4.28
COC(=O)c1c(C)nn(-c2ccc(F)c(Cl)c2)c1-c1cc(C)on1	-4.39
COc1cc2c(cc1OC)C(C)N(C(=O)Nc1ccc(F)cc1)CC2 (centres unmarked)	10.6
Cc1nn(CC(=O)N2CCCCCC2)c(=O)c2cc3occc3n12	14.6
CC1CN(CCOc2cccc(Oc3ccccc3)c2)CC(C)O1.O=C(O)C(=O)O (centres unmarked)	5.01
C[n+]1ccc(/C=N/Nc2nc(Cl)c(C#N)c(Cl)c2Cl)cc1.[Cl-]	20.2
O=S(=O)(N/N=C/c1ccc(F)cc1)c1ccccc1	6.88
O=C(NCc1ccccc1)C1CCN(S(=O)(=O)c2cc([N+](=O)[O-])ccc2Cl)CC1	-7.61
Cc1oc(-c2ccccc2F)nc1CN1CCC(C(=O)NCc2cccs2)CC1	-63.7
COc1ccc(CN2CCN(Cc3cccc4nonc34)CC2CCO)c(C)c1C (centres unmarked)	-68.3
CCC1Nc2ncnc(N3CCN(c4ccccc4)CC3)c2N(Cc2ccc(Cl)cc2)C1=O.O=C(O)C(F)(F)F (centres unmarked)	-17.4
COc1ccc(-c2nnnn2C(C)C)cc1	-0.893
CCc1cccc2c1Sc1ccccc1CC2N1CCNCC1.CS(=O)(=O)O (centres unmarked)	-31.1
COC(=O)c1ccc(NC(=O)CN2CCN(CCO)CC2)cc1.Cl	-5.29
CN1CCN(S(=O)(=O)c2cccc(C(=O)Nc3cc(C(F)(F)F)ccc3N3CCCC3)c2)CC1	-1.41
COc1ccc(S(=O)(=O)n2nc(-c3cc(OC)c(OC)c(OC)c3)cc2N)cc1OC	-2.63
CCNc1nc2[nH]c(=O)c3c(c2s1)OC(N)=C(C#N)C3c1ccc(C)cc1 (centres unmarked)	1.97
Cc1ccc(S(=O)(=O)N2CCCCCC2)cc1C(=O)NCc1ccccn1	-14.8
COc1cc(/C=N/NC(=O)NC23CC4CC(CC(C4)C2)C3)ccc1OCC(N)=O	-57

Structure (SMILES)	hERG current change (%, negative = inhibition) at 10uM [%]
COC(=O)C1C(=O)C2=C(CC1C)NC(=O)CC2c1cccc(C)c1 (centres unmarked)	-12.6
Cc1coc2cc3oc(=O)c(CCC(=O)NCCCn4ccnc4)c(C)c3cc12	-41.4
CC(=O)c1cccc(NC(=O)N2CC(C)OC(C)C2)c1 (centres unmarked)	10.4
CC(C)N(CCn1c(SCC(=O)N2CC(=O)Nc3ccccc32)nc2ccccc2c1=O)C(C)C	-76.6
CC(=O)c1ccc(S(=O)(=O)N2CCN(c3nc(-c4cccnc4)nc4ccccc34)CC2)cc1	-40.4
CC(=O)N/C(=C\c1ccccc1)C(=O)OCc1ccc(C)cc1	-19.9
CCOc1ccc(/C=C/C(=O)CCC(=O)O)cc1	13.5
Cc1ccc(C(=O)Nc2cccc(C(F)(F)F)c2)cc1NC(=O)c1cnnc2ccccc12	-5.9
CSCC[C@H](NC(=O)[C@@H]1CSC2c3ccccc3C(=O)N21)C(=O)N1CCC[C@H]1CO (some centres unmarked)	1.52
O=C(CCCn1c(SCc2cc(=O)n3cc(Cl)ccc3n2)nc2ccccc2c1=O)NCC1CCCO1 (centres unmarked)	-53.7
Cc1ccc(N2CCN(C(=O)c3cccs3)CC2)cc1C	2.97
COc1cccc(OC)c1OCCNCCO	21.5
CC(=O)Nc1cccc(NC(=O)CSc2nc(=O)n(CCN3CCOCC3)c3c2CCC3)c1	-2.96
Cc1nc2ccccc2n1/N=C/c1ccc([N+](=O)[O-])s1	-12.3
O=C(COc1ccccc1)Nc1cc2c3c(c1)CC(=O)N3CCC2	-36
COc1ccc(S(=O)(=O)N2CCCOC2CNC(=O)C(=O)NCc2ccco2)cc1 (centres unmarked)	-22
COc1ccc(S(=O)(=O)NCc2ccco2)cc1C(=O)N1CCOCC1	21
Cc1ccc2oc(-c3ccccc3)nc2c1	11.3
O=C(c1ccco1)N1CCN(S(=O)(=O)/C=C/c2ccccc2)CC1	-38.3
Cl.O=C(c1cc2c(s1)CCCC2)N1CCN(Cc2ccc3c(c2)OCO3)CC1	-54.2
CCC(=O)N1CCc2cc(S(=O)(=O)NC(C(=O)NCc3ccccc3)C(C)C)ccc21 (centres unmarked)	13.2

Structure (SMILES)	hERG current change (%, negative = inhibition) at 10uM [%]
O=C(c1cc(-c2ccc(Cl)cc2)nc2ccccc12)N1CCC1	-59.7
O=C(c1cccc([N+](=O)[O-])c1)c1ccc2c(c1)C(=O)NC2=O	-11.5
COc1ccccc1NC(=O)CSc1nnc(COc2ccc(Cl)cc2)n1Cc1ccco1	-12.7
CC(=O)c1ccc(C(=O)NC2CC(C)(C)Cc3c2cnn3-c2ccccc2)cc1 (centres unmarked)	-21.8
CCOC(=O)c1c(CSc2ccccc2)oc2ccc(O)cc12	3.91
Cc1ccc(C(=O)NCCc2ccc(S(=O)(=O)N3CCCC3)cc2)cc1	-0.599
CCc1nc(SCC(=O)N2CCC(C)CC2)c2c(=O)n(C)c(=O)n(C)c2n1	-11.6
O=C(CN1CCN(CCO)CC1)Nc1ccc(Cl)cc1C(=O)c1ccccc1	-72.8
CCCn1c(C)cc(C(=O)Cn2nnc3ccccc3c2=O)c1C	-34.7
CC(C)[C@H](NC(=O)c1ccco1)C(=O)N(C)Cc1c(F)cccc1Cl	-32.3
Cc1ccccc1CCN1CCCC(CN(C)C(=O)C(=O)c2ccco2)C1 (centres unmarked)	-70.1
O=C(Nc1nnc(-c2ccc(Cl)cc2)o1)c1ccc(N2C(=O)CCC2=O)cc1	12.9
CCOc1ccc(NC(=O)C(CC)n2nc(C)c3c(C)n(-c4ccccc4)nc3c2=O)cc1 (centres unmarked)	-30.1
O=C(c1ccc(Cl)cc1Cl)N1CCC(c2nc3c(nnn3Cc3ccco3)c(=O)[nH]2)CC1	-69
Fc1ccc(N2CCN(Cc3cc4c(cc3Br)OCO4)CC2)cc1	7.74
CCOC(=O)C1CCN(S(=O)(=O)Cc2ccc(Cl)cc2)CC1	1.25
Cc1ccc(S(=O)(=O)Oc2ccc(/C=N/NC(=O)c3c(Cl)cnn3C)cc2)cc1	-8.14
Oc1c(Br)cc(/C=N/Nc2nncc3ccccc23)cc1Br	27.8
COC(=O)c1ccc(C(=O)OC)c(NC(=O)CCS(=O)(=O)Cc2ccccc2)c1	-2.41
O=C(CCc1nnc2ccc(NCc3ccccc3Cl)nn12)NC1CCCCC1	-7.98
